Screens from PubChem.
RXFP1 antag – RXFP1 (human) relaxin receptor antagonism. HEK293-RXFP1, relaxin-stimulated cAMP HTRF, 30 min; hits give low values. activity change, negative = inhibition, % at 57.5 µM. 0.59% of 350,000 active. AID 1259400;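 active means activity change of -60% or lower, but not beyond a set lower limit; inconclusive means change between -60% and -40%, or beyond the set limit; inactive means change above -40%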
TRPV1 PAM – potentiators of human vanilloid receptor 1 (TRPV1); Q8NER1; TRPV1-expressing cells, Fluo-8 calcium influx, capsaicin EC20 potentiation; potentiation, % at 8.33 µM; 0.02% of 320,000 active; in the data active means potentiation above about 80%; inconclusive means between about 30% and that limit
Target sequence (Q8NER1 whole entry, looked up): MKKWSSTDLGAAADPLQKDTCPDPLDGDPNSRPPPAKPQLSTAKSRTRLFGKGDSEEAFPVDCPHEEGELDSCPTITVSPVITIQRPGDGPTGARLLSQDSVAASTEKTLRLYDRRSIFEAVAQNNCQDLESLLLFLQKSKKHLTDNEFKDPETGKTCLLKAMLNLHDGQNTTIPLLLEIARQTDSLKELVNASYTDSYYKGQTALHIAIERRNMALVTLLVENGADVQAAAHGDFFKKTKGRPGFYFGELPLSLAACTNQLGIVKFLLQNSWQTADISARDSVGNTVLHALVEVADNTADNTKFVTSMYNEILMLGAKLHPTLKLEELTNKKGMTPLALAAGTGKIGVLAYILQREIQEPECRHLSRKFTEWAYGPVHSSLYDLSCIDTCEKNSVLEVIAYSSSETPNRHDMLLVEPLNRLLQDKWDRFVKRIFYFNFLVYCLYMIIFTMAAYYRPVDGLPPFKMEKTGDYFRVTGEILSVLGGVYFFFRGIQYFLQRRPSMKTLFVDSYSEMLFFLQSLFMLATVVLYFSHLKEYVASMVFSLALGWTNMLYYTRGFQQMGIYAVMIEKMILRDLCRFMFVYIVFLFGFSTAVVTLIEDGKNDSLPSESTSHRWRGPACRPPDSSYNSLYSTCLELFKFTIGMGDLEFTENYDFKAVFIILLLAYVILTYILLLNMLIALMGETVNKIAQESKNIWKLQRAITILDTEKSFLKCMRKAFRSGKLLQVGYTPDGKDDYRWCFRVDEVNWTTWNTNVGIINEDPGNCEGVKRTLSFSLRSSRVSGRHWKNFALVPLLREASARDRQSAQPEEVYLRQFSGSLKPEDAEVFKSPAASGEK
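Fluo-8 calcium influx in TRPV1-expressing cells, kinetic read (ex 480/em 520 nm). Compound added and read 3 min for agonist activity, followed by capsaicin at EC20 final and 2 min further read for enhancement.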
gsp ag – activates gsp, the McCune-Albright syndrome mutation | gsp mutant cells, cAMP HTRF, 30 min | Potency, µM (doses to about 76.9 µM), hits mostly activators | 0.13% of 340,000 active | AID 624287; active means well fitted activation curve with a large enough effect; inconclusive means small, poorly fitted or top-dose-only effect, or another doubt; inactive means no such curve, though single readings can be large or run the other way; cell line not stated here;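 further: phosphodiesterase inhibitor Ro 20-1724 added with compounds to block cAMP breakdown; nearly all actives have a fitted effect of over 60% in size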
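Cells stably selected in G418 were plated at 2000/well, grown 16-24 hr, then given compounds in DMSO with the PDE inhibitor […] (300 uM solution added) for 30 min at 37C; cAMP was read by HTRF.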
TRPV1 agonist – agonists of human vanilloid receptor 1 (TRPV1) | Q8NER1 | TRPV1-expressing cells, Fluo-8 calcium influx, agonist mode | activation, % at 8.33 µM | 0.19% of 320,000 active | AID 540275; in the data active means activation above about 80%; inconclusive means between about 30% and that limit
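TRPV1-expressing cells were cultured overnight at 35.5C and loaded with Fluo-8 calcium dye for 40 to 90 min at room temperature. After a 10 s baseline, compound was added and calcium influx was read kinetically for 3 min (ex 480/em 520 nm).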
gsp antagonist – gsp mutant antagonism | AID 624288 | Potency, µM (top dose mostly 76.9 µM), most hits filed as inhibitors | 0.4% of 340,000 active | gsp-mutant cells, cAMP HTRF, 30 min; calls by dose curve; cell line not stated here;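 further: intracellular cAMP measured with PDE inhibitor Ro 20-1724 present during compound exposure; nearly all actives have a fitted effect of over 65% in size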
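Cells, 2000/well, grown 16–24 h in DMEM 10% FBS with 0.5 mg/ml G418, then compounds plus […] (300 uM addition stock), 30 min at 37C. cAMP read by HTRF (cAMP-d2 and anti-cAMP antibody-K in lysis buffer) after 30 min RT.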
RXFP1 agonist – agonists of human relaxin receptor RXFP1; Q9HBX9; HEK293T-RXFP1 cAMP TR-FRET, 30 min; response scale: percent of porcine relaxin response, buffer zero; Potency, µM (titrated, usually from 57.5 µM), actives largely listed as activators; 0.3% of 370,000 active; AID 2676; active means well fitted activation curve with a large enough effect; inconclusive means small, poorly fitted or top-dose-only effect; further: nearly all actives have a fitted effect of over 60% in size
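Agonist response is measured as cAMP accumulation in an RXFP1-transfected HEK293T line under PDE4 inhibition. Values are scaled between buffer-only and 29 nM porcine relaxin, and EC50s come from standard Hill equation fits.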
Each line names hits and unclear results; the compound was inactive in the other large screens; ! = repeats disagree. In the library only some 1.1% were active in any assay of this set; here they are far more common.

CSCCNC(=O)c1ccc2nc(C3CCCCC3)oc2c1	TRPV1 agonist 91.9
COc1ccc(S(=O)(=O)N2CCOCC2)cc1NC(=O)CSc1cccc[n+]1[O-]	gsp ag 16µM, RXFP1 agonist inconclusive
COc1ccc2[nH]c3c(=O)n(CCCC(=O)NC4CCC(C)CC4)c(=S)[nH]c3c2c1 (stereo not given)	none
COC(=O)c1[nH]c2ccc(C)cc2c1NC(=O)CN1CCCC(C)(C)C1	TRPV1 agonist 89
O=C(Nc1ccc2c(c1)OCCO2)c1cc2ccccc2o1	TRPV1 agonist 80.6
COc1cc(CNCc2cccc3ccccc23)cc(OC)c1	gsp antagonist 50.1µM
COc1ccc(NC(=S)NCc2ccccc2)c(OC)c1	RXFP1 antag -73
CCOc1ccc2ccccc2c1C(=O)NCC(c1ccc(N(C)C)cc1)N(C)C (stereo not given)	none
O=C(O)c1sc2cccc(Cl)c2c1Cl	TRPV1 agonist 83
Cc1cccc(C)c1N1CCN(C(=O)N2CCOCC2)CC1	TRPV1 agonist 80
CCn1c(SCC(=O)N2CCN(C)CC2)nc2c1c(=O)n(C)c(=O)n2C	gsp ag inconclusive
O=C(C1=C(O)C(=O)N(CCc2ccccc2)C1c1ccncc1)c1cc2ccccc2o1 (stereo not given)	RXFP1 agonist 14.1µM
CCN(CC(=O)Nc1ccc(OC)cc1)C(=O)c1cccc(S(=O)(=O)N2CCN(c3ccccc3)CC2)c1	none (no result: TRPV1 PAM, TRPV1 agonist, gsp antagonist, RXFP1 agonist)
Cn1c(=O)cc(SCC(=O)N2CCCC2)c2ccc(Cl)cc21	gsp ag 11µM
OC1(c2cccc(C(F)(F)F)c2)CCN(c2ncnc3c2[nH]c2ccc(F)cc23)CC1	RXFP1 antag -89.1, gsp antagonist 25.1µM
CSc1ccc(S(=O)(=O)Nc2ccc3c4c(cccc24)CC3)cc1	TRPV1 agonist inconclusive, gsp antagonist 28µM
CCOC(=O)CSc1nc2sc3c(c2c(=O)n1Cc1ccccc1)CC(C)CC3 (stereo not given)	none (no result: TRPV1 PAM, gsp ag, TRPV1 agonist, gsp antagonist)
Cc1ccc(/C=C2\SC(N3CCCC3)=NC2=O)cc1	TRPV1 agonist inconclusive (no result: RXFP1 antag, gsp ag, gsp antagonist)
Cc1ccc(C)c(N2CCN(C(=O)C34CC5CC(C3)CC(n3nnc(C)n3)(C5)C4)CC2)c1	RXFP1 antag inconclusive, gsp antagonist 40µM
N#C/C(=C\c1ccc[nH]1)C(=O)Nc1ccccc1Cl	gsp ag inconclusive, gsp antagonist 32µM
CN1CCN(CCCN2c3ccccc3Sc3ccc(C(F)(F)F)cc32)CC1	RXFP1 antag -65.0!, gsp ag inconclusive
NC(=S)n1[nH]c(-c2ccc([N+](=O)[O-])cc2)c(N=Nc2ccc(O)cc2)c1=O	none
CCOC(=O)c1sc(=NC(=O)c2ccc(S(=O)(=O)N(C)c3ccccc3)cc2)n(C)c1C	RXFP1 agonist 3.98µM
CN=c1scc(-c2cccs2)n1/N=C/c1ccc(O)c(O)c1O	RXFP1 antag -63.3
Cc1ccc(S(=O)(=O)N2CCN(Cc3cc(=O)n4nc(-c5ccccc5Cl)sc4n3)CC2)cc1	none (no result: RXFP1 antag, TRPV1 PAM, gsp ag, TRPV1 agonist, gsp antagonist)
CC(CC(=O)N1CCN(c2ccccc2)CC1)S(=O)(=O)c1ccc2c(c1)NC(=O)CO2 (stereo not given)	gsp ag inconclusive, gsp antagonist 50.1µM
CCn1c(CCCOc2ccc(Cl)cc2Cl)n[nH]c1=S	none
O=C(CCCn1c(=S)[nH]c2ccsc2c1=O)NC1CCCCC1	RXFP1 antag inconclusive, gsp ag inconclusive
Cc1cc(OC(C)C(=O)N(Cc2ccc(N(C)C)cc2)Cc2ccco2)ccc1Cl (stereo not given)	none (no result: TRPV1 PAM, gsp ag, TRPV1 agonist, gsp antagonist)
CCOc1cc(C(=O)NC2CC(C)(C)NC(C)(C)C2)cc(OCC)c1OCC	none
Cc1ccc(/C=C/C(=O)N2CCCC(C)C2)cc1 (stereo not given)	TRPV1 agonist inconclusive
Cc1ccc(S(=O)(=O)Nc2ccccc2C=Nc2cccc(C)c2C)cc1	RXFP1 antag -66
O=C(NCc1ccccc1)NC1CCS(=O)(=O)C1 (stereo not given)	none
COc1cc(C(=O)NNC(=O)COc2cccc(F)c2)ccc1OCC(=O)N1CCOCC1	TRPV1 PAM inconclusive
CCCCSc1nnc(CCCCCNC(=O)OC(C)(C)C)o1	gsp antagonist 35µM
CCn1c(SCC(=O)Nc2ccc(OC)cc2)nc2c1c(=O)n(C)c(=O)n2C	none
Cc1ccc(N2CCN(C(=O)N3CCOCC3)CC2)cc1C	none
